ELG1 genotoxic – inducers of genotoxicity in HEK293T ELG1-luciferase cells | HEK293T ELG1-luciferase reporter, luminescence, 16 h | Potency, µM (top dose mostly 46 µM), for inactives: at the top dose activity change, positive = activation, actives largely listed as activators | 1.3% of 330,000 active | AID 504466; note: % of control where 0% means no effect; nearly all actives have a fitted effect of over 60% in size
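Luminescence read-out: rising ELG1-luciferase signal, reflecting elevated ELG1 protein under genetic stress, flags genotoxic compounds. Cells were treated for 16 hr at 37 °C before ONE-Glo detection.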
KinaseGlo FLuc – counter-screen: inhibitors of Kinase-Glo firefly luciferase. Kinase-Glo luciferase, ATP luminescence, 8 min. Potency, µM (top dose mostly 38.3 µM), without a hit: at the highest dose activity change, negative = inhibition, usual class: inhibitors. 0.28% of 200,000 active. AID 1379; note: % is set by controls: 0 for no effect and ±100 for the full control effect; nearly all actives have a fitted effect of over 60% in size
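Inhibition of Kinase-Glo luciferase light generation was assessed at 10 uM ATP in pH 7.2 imidazole buffer, with luminescence measured after eight minutes at ambient temperature.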
NPC1 promoter act – NPC1 promoter activation | Huh7 NPC1 promoter luciferase reporter, 24 h | Potency, µM (series often up to 9.22 µM), without a hit: at the top dose activation, most hits filed as activators | 2.4% of 320,000 active | AID 485313; note: % of control where 0% means no effect; nearly all actives have a fitted effect of over 60% in size
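Luciferase expression driven by the NPC1 promoter was measured in stably transfected Huh7 cells after a 24 h compound incubation, using a luciferase reagent and a luminescence read.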
FLuc counter – firefly luciferase modulation, counter-screen for miR-21 project; P08659; Potency, µM (top dose mostly 57.5 µM), for inactives: at the top dose activity change, negative = inhibition, most hits filed as inhibitors; 6.9% of 360,000 active; purified FLuc, Km substrates, luminescence inhibition;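 note: plate controls were vehicle for no effect and reference inhibitor for full effect; nearly all actives have a fitted effect of over 55% in size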
Target sequence (P08659 whole entry, looked up): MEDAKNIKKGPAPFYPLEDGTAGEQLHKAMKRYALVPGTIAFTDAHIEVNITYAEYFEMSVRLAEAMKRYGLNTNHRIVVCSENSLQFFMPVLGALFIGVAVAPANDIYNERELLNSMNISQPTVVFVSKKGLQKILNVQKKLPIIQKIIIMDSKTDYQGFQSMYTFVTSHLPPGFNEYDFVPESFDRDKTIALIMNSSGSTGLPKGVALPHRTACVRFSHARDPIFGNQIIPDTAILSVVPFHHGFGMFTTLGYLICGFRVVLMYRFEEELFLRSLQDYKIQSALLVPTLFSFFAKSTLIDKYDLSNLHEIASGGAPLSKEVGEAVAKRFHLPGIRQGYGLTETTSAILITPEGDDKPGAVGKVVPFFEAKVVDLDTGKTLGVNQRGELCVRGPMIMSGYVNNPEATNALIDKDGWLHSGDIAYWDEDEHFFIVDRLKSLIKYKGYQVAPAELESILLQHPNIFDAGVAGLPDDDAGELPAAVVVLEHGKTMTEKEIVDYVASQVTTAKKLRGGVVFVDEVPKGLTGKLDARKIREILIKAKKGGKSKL
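Biochemical qHTS of compounds, final roughly 60 µM downward over six points, against 10 nM purified firefly luciferase using Km concentrations of substrates (10 uM D-luciferin, 10 uM ATP) in Tris acetate pH 7.5 buffer; luminescence output.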
Rab9 prom act – activates the Rab9 promoter; Huh7 Rab9 promoter-luciferase reporter, luminescence, 24 h; 2.8% of 320,000 active; Potency, µM (titrated, usually from 9.22 µM), for inactives: at the top dose activation, negative = inhibition, hits mostly activators; AID 485297; note: % of control where 0% means no effect; nearly all actives have a fitted effect of over 60% in size
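Luminescence from Amplite-detected luciferase (10 minutes, ambient) reports Rab9 promoter activation. Before that, stable Rab9-luciferase Huh7 cells (1500/well, reduced-serum OP-MEM I plus 10% FBS) were exposed to compound for 24 hours at 37C.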
SMN2 splice enh – SMN2 splice variant enhancement. HEK293 SMN2-luciferase splicing reporter, luminescence, 30-36 h. Potency, µM (doses to about 46.1 µM), without a hit: top-dose activity change, positive = activation, hits mostly activators. 2.8% of 210,000 active. AID 1458; note: % of control where 0% means no effect; nearly all actives have a fitted effect of over 55% in size
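HEK293 cells carry an SMN2 minigene-luciferase reporter in which exon 7 inclusion puts luciferase in frame. Cells were seeded at 2000 cells/well, attached for 10-12 hours, then exposed to compounds for 30-36 hours at 37C before ONE-Glo luminescence.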
Starred values were filed as active, the others as inactive; u = inconclusive; x = no result given. Most compounds without a hit are left out; they make up all but 7.5% or so of the library. Calls come from the whole dose curve; as a rule, active = well fitted curve in the direction sought with a large enough effect; inconclusive = small, poorly fitted or top-dose-only effect, or another doubt; inactive = no such curve, though single readings can be large; an effect the other way counts as inactive or inconclusive. Potency is the fitted concentration of half-maximal effect.

SMILES	ELG1 genotoxic	KinaseGlo FLuc	NPC1 promoter act	FLuc counter	Rab9 prom act	SMN2 splice enh
COC(=O)c1cc(-c2ccccc2)on1	2%	-2%	-21%	17µM*	1%	8%
CCOc1ccccc1Nc1sc(C(=O)c2ccc(Cl)cc2)c(N)c1C#N	x	x	x	-1%	x	x
Cc1ccc(N2NC(=O)/C(=C/c3ccc(-c4ccc(Cl)c(C(=O)O)c4)o3)C2=O)cc1C	0%	x	-6%	17µM*	0%	x
O=C(NCc1ccccc1)Nc1cccn(Cc2ccc(F)cc2)c1=O	0%	2%	0%	u	-3%	-48%
COC(=O)C1(C)C=CC2(CCCCC2)N1C(=O)c1ccccc1 (stereo not drawn)	x	-1%	x	x	x	-4%
Cc1ccsc1/C=C/c1ccc2ccccc2n1	u	11µM*	2µM*	1.7µM*	2.2µM*	0.89µM*
Cc1ccc(C)c(N2C(=N)S/C(=C\c3ccc(-c4ccccc4C(=O)O)o3)C2=O)c1	2%	5%	2%	u	-2%	12%
Cc1ccc(NC(=O)c2ncoc2-c2ccco2)cc1Cl	x	x	x	11µM*	x	x
O=C(N/N=C/c1ccc2c(c1)OCO2)c1ccc(NC(=O)c2ccccc2Cl)cc1	-20%	x	-5%	u	10%	x
Cc1ccc(-n2nc(C)c3c2OC(N)=C(C#N)C3c2ccco2)cc1 (stereo not drawn)	8%	-11%	2%	1.7µM*	17%	15%
Cc1cccc(N2C(=O)CSC23C(=O)N(Cc2cccc(C(F)(F)F)c2)c2ccccc23)c1 (stereo not drawn)	x	x	x	-2%	x	x
O=Cc1ccc(OCC(=O)N2CCc3ccccc32)c(Br)c1	u	x	6%	7.6µM*	19%	x
Cc1ccc2cc3c(nc2c1)N(Cc1ccco1)CC3	u	-1%	6%	19µM*	1%	-17%
Cc1c(C(=O)Nc2cccc(C(F)(F)F)c2)oc2ccc(S(=O)(=O)N3CCC4(CC3)OCCO4)cc12	x	x	x	-3%	x	x
COc1ccc(CNC(=O)c2cnc3sc(N4CCOCC4)nn3c2=O)cc1	x	x	x	-6%	x	x
Cc1ccc(NC(=O)Cn2c(-c3ccc4c(c3)OCO4)cn(-c3ccccc3)c2=O)cc1	x	x	x	12µM*	x	u
CC(C)(C)C1CCc2c(sc(NC(=O)c3cccc(Cl)c3)c2C(=O)NCc2ccco2)C1 (stereo not drawn)	x	x	x	-5%	x	-5%
O=C(NC1=NCCS1)c1cc(-c2cccnc2)nc2ccccc12	-3%	-3%	-1%	u	5%	-11%
O=C(Nc1ccncc1)c1ccc2c(c1)OCCO2	5%	-9%	0%	17µM*	9%	-26%
N/C(Cc1ccc([N+](=O)[O-])cc1)=N\OC(=O)COc1ccccc1Cl	2%	0%	0%	-20%	-3%	-3%
COc1ccc(C)cc1NC(=O)C1COc2ccccc2C1 (stereo not drawn)	x	x	x	-10%	x	x
CCOC(=O)N1CCN(C(=O)c2cc(COc3cccc(C(C)=O)c3)on2)CC1	13%	x	23%	u	u	x
COc1cccc(C(=O)NNC(=S)NC2CCCCC2)c1	11%	-1%	u	u	2.2µM*	u
COc1ccc(NC(=O)c2ccccc2NS(=O)(=O)c2ccc(C)cc2)c([N+](=O)[O-])c1	-2%	2%	-5%	-9%	3%	-56%
COC(=O)c1cccc(C(=O)Nc2ccc(C)cc2)n1	10%	-20%	3.5µM*	12µM*	u	-4%
SMILES	ELG1 genotoxic	KinaseGlo FLuc	NPC1 promoter act	FLuc counter	Rab9 prom act	SMN2 splice enh
O=C(COc1ccc(Cl)cc1)Nc1ccc(-c2nc3ccccc3s2)c(O)c1	x	x	x	-8%	x	21%
COc1ccc(C(=O)Cc2ccc(F)cc2)c(OC)c1	u	-8%	u	17µM*	u	u
CS(=O)(=O)c1cccc(NC(=O)c2ccc(Cl)c(Cl)c2)c1	1%	0%	2%	19µM*	23%	x
CCc1ccc(NS(=O)(=O)c2ccc3[nH]cc(C(=O)N4CCc5ccccc54)c(=O)c3c2)cc1	u	-2%	12%	21µM*	23%	u
N#Cc1ccccc1COC(=O)c1ccc2c(c1)OCCO2	18%	x	6%	13µM*	25%	x
COCc1cc(=O)n2c([nH]c3ccccc32)c1C#N	19%	-9%	-1%	19µM*	8%	u
CC(=O)Nc1nnc(SCC(=O)Nc2nc(C)cs2)s1	5%	x	3%	2%	5%	x
O=C(CCC(=O)c1ccc[nH]1)c1ccc(Cl)cc1	8.2µM*	-5%	3.2µM*	12µM*	1.6µM*	u
COC(=O)Cc1ccc(NC(=O)c2ccc(Br)o2)cc1	18µM*	-10%	u	17µM*	u	u
CCOc1ccc2nc(NC(=O)Cn3[nH]c(=O)c4ccccc4c3=O)sc2c1	u	x	u	15µM*	u	x
COc1cccc(C(=O)/C=C/Nc2ccc(S(=O)(=O)Nc3cccc(C(C)=O)c3)cc2)c1	-18%	4%	-9%	-1%	-4%	-45%
C/C(=N\NC(=O)c1ccc(Cl)cc1)c1ccc(N2CCOCC2)cc1	7%	0%	-2%	-4%	1%	6%
O=C(Nc1ccc(SC(F)F)cc1)c1ccc2c(=O)n3c(nc2c1)CCC3	11%	x	18%	2.4µM*	u	x
CCOC(=O)c1c(NC(=O)c2cc(-c3ccc(OC)cc3)on2)sc(C)c1C	x	x	x	-2%	x	-2%
O=C(NNC(=S)NC1CCCCC1)c1ccc(Cl)s1	-2%	-1%	27%	u	u	13µM*
CCOC(=O)c1c(C)[nH]c(CCC(=O)Nc2cc(C)ccc2OC)c1C	x	x	x	7%	x	x
CC(C)(C)NC(=S)NCCc1ccccc1	u	x	3.2µM*	11µM*	1.8µM*	x
COc1ccc(-n2nc3c(N4CCCC(C(=O)NCc5ccccc5C)C4)nnc(C)c3c2C)cc1 (stereo not drawn)	x	x	0%	1%	-1%	x
O=C(NC(=S)Nc1ccc(N2CCOCC2)cc1)c1cccc(Cl)c1	-2%	0%	1%	-10%	2%	-8%
N/C(=N\N=C\c1ccc([N+](=O)[O-])cc1)c1nonc1N	5.2µM*	x	1.6µM*	u	1.4µM*	x
Clc1ccc(OCc2nc3ccccc3n2Cc2ccccc2)c(Cl)c1	x	x	x	6µM*	x	4%
